The inhibition is the relative decrease from the control value, in per cent.

This note sets out measurements from PubChem BioAssay.

A number with no mark means an inactive call. Calls of active or inactive are those of the source. Cut-off read from the data, not from the text of the source: active = inhibition above about 28%; inactive = the rest.

This assay can be described thus: StAR promoter reporter inhibitors, counter-screen for LRH-1 inverse agonist project, cell-based, luminescence, high throughput (AID 651611). The note with it: StAR promoter luciferase reporter counterscreen, at 3.6 µM, hits give high values. For orientation: The purpose of a counterscreen is to sort out artefacts and off-target activity.
As for `Cn1ncc(Cl)c1C(=O)NCc1ccc2c(c1)OCO2`, the inhibition is -2.54%. On to `Cc1ccccc1NC(=S)NCc1ccc2[nH]c3c(c2c1)CCCC3`, for which the inhibition is -0.36%.

On to `C#CCN(C[C@@H]1[C@@H](OC(=O)NCc2ccc(OC)c(OC)c2)[C@@H](OC(=O)NCc2ccc(OC)c(OC)c2)CN(C(=O)OC(C)C)N1C(=O)OC(C)C)S(=O)(=O)c1ccc(C)cc1`, for which the inhibition was 1.68%.

As for `CC1(C)CC(=O)C=C(c2cccs2)C1`, the inhibition was 0.35%. As for `CN(C)c1nnnn1-c1cccc(Oc2ncc(C(F)(F)F)cc2Cl)c1`, the inhibition was 8.18%. The figure for `CN1c2ccccc2C(C)(C)C12C=Nc1c(cc(N3CCOCC3)c3ccccc13)O2` (stereo not given) is 9%; for `C#Cc1cc(N2CCN(C(=O)c3ccoc3)CC2)n2nc(-c3cccc(Cl)c3)cc2n1` it is 49% (active); for `COc1ccc(NC(=S)NCCc2ccc(F)cc2)c(OC)c1` it is 7.84%. On to `O=C1c2cc(F)ccc2-n2c1nc1ccccc1c2=O`, for which the inhibition was 50.5% (active). The figure for `Cc1no[n+]([O-])c1COc1ccc(/C=N/n2nnnc2N)cc1` is -1.3%; for `CCOc1ccc(C(=O)c2cc([N+](=O)[O-])ccc2Cl)cc1` it is 12.6%. The figure for `CCCc1nnc(SCC(=O)Nc2ccc(C(=O)OCC)cc2)o1` is 5.44%; for `Cc1cc(C(=O)CSc2nnnn2C)c(C)n1CCc1ccc(F)cc1` it is 5.26%; for `CC(C)N1CCc2c(sc(NC(=O)c3ccc([N+](=O)[O-])o3)c2C(N)=O)C1` it is 37.6% (active).

For `CCCCNC(=O)COC(=O)c1c2c(nc3ccccc13)/C(=C/c1cccs1)CC2`, the inhibition is 11.2%.
